Potency and affinity values are given separately. Results filed as inconclusive are left out. A call without a number means that no potency is given here. Active and inactive are the calls of the source.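 How the source made its calls: active means signal loss with fitted half-maximal concentration at or below twice the top valid tested dose in every test run; inconclusive means runs disagree, flat 30 to 70% signal loss, or poor fit; inactive means all runs flat, opposite direction, or potency beyond limit.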
Experiment: HEK293T cytotoxicity, dose response, cytotoxicity control for miR-122 modulator project, cell-based, inhibitor set, cherry-pick, set 2 (AID 720697)
Conditions: HEK293T viability, CellTiter-Glo luminescence, 48 h; series mostly up to 26 µM

Q: Which outcome does the source give for `C=CCc1ccccc1OCC(O)CN1CCN(CCN2C(=O)c3cccc4cccc(c34)C2=O)CC1` (stereo unspecified) here?
A: inactive

Q: Which outcome does the source give for `CCN(C[C@H]1[C@H](c2ccccc2)[C@@H](CO)N1S(C)(=O)=O)C(=O)C1CC1` here?
A: inactive

Q: For `CCN(C[C@@H]1N[C@@H](CO)[C@@H]1c1ccc(C2=CCCC2)cc1)C(=O)c1cccnc1`, which outcome is on record?
A: inactive

Q: With `Cc1cc(C(C)(C)C)cc(S(=O)(=O)NCCc2ccncc2)c1C` as the compound, how does the outcome read?
A: inactive

Q: For `CNC(=O)C[C@@H]1CC[C@@H]2[C@@H](COc3ccc(NC(=O)c4cccc(OC)c4)cc3C(=O)N2C)O1`, which outcome is on record?
A: inactive

Q: With `CNC(=O)C[C@H]1CC[C@@H]2[C@@H](COc3ccc(NC(=O)Nc4ccc(Cl)cc4)cc3C(=O)N2C)O1` as the compound, how does the outcome read?
A: inactive

Q: With `CNC(=O)C[C@H]1CC[C@@H]2[C@H](COc3ccc(NC(=O)Nc4cccc(F)c4)cc3C(=O)N2C)O1` as the compound, how does the outcome read?
A: inactive

Q: Which outcome does the source give for `C/C=C/c1ccc([C@H]2[C@@H](CO)N(C(=O)C3CC3)[C@H]2CN(C)C(=O)CC2CC2)cc1` here?
A: inactive

Q: For `Cc1ccccc1NC(=O)Nc1ccc2c(c1)C(=O)N(C)[C@H]1CC[C@@H](CC(=O)O)O[C@H]1CO2`, which outcome is on record?
A: inactive

Q: Which outcome does the source give for `Cc1cc(C)n(C(=O)Cn2nc(C)c(Br)c2C)n1` here?
A: inactive

Q: Which outcome does the source give for `CCC(=O)N1[C@H](CN(C(C)C)S(C)(=O)=O)[C@@H](c2ccccc2)[C@@H]1CO` here?
A: inactive

Q: Which outcome does the source give for `CO[C@@H]1CN(C)C(=O)c2ccc(NC(=O)c3ccc(Oc4ccccc4)cc3)cc2OC[C@H](C)NC[C@H]1C` here?
A: inactive

Q: With `CCCNC(=O)Nc1ccc2c(c1)C(=O)N(C)[C@H]1CC[C@H](CC(=O)NC3CCC3)O[C@H]1CO2` as the compound, how does the outcome read?
A: inactive

Q: With `O=C(NC[C@@H]1N[C@@H](CO)[C@H]1c1ccccc1)C1CCC1` as the compound, how does the outcome read?
A: inactive

Q: With `CCCNC(=O)C[C@H]1CC[C@@H]2[C@H](COc3ccc(NS(=O)(=O)c4ccccc4C)cc3C(=O)N2C)O1` as the compound, how does the outcome read?
A: inactive

Q: For `C[C@@H]1CN([C@H](C)CO)C(=O)c2cc(-c3cccc(C#N)c3)cnc2O[C@H]1CN(C)C(=O)C1CCC1`, which outcome is on record?
A: inactive

Q: Which outcome does the source give for `CNC(=O)C[C@H]1CC[C@@H]2[C@H](COc3ccc(NC(=O)NC(C)C)cc3C(=O)N2C)O1` here?
A: inactive

Q: Which outcome does the source give for `C[C@@H]1CN([C@@H](C)CO)S(=O)(=O)c2ccc(C#CC3(O)CCCC3)cc2O[C@@H]1CN(C)C(=O)c1cccnc1` here?
A: inactive

Q: Which outcome does the source give for `Cc1ccc(NCC(=O)c2ccccc2)cc1Cl` here?
A: inactive

Q: With `COCC(=O)N(C[C@H]1N[C@@H](CO)[C@@H]1c1ccc(C2=CCCC2)cc1)C(C)C` as the compound, how does the outcome read?
A: inactive

Q: For `C[C@H](CO)N1C[C@H](C)[C@@H](CN(C)Cc2ccc(C(F)(F)F)cc2)Oc2ccc(NS(=O)(=O)c3ccc(Cl)cc3)cc2CC1=O`, which outcome is on record?
A: inactive

Q: Which outcome does the source give for `Cc1cc(C)cc(NC(=O)c2ccc(CSc3nnc(C)s3)cc2)c1` here?
A: inactive

Q: For `COc1ccc(S(=O)(=O)Nc2ccc3c(c2)CC(=O)N([C@@H](C)CO)C[C@@H](C)[C@H](CN(C)Cc2ccc(C(F)(F)F)cc2)O3)cc1`, which outcome is on record?
A: inactive

Q: For `CCCNC(=O)Nc1ccc2c(c1)C(=O)N(C)[C@H]1CC[C@@H](CC(=O)NCC3CCCCC3)O[C@@H]1CO2`, which outcome is on record?
A: inactive

Q: For `CCS(=O)(=O)Nc1ccc2c(c1)C(=O)N(C)[C@@H]1CC[C@@H](CC(=O)NCCCN3CCOCC3)O[C@H]1CO2`, which outcome is on record?
A: inactive

Q: For `CN1C(=O)c2cc(NC(=O)c3cccc(F)c3)ccc2OC[C@H]2O[C@H](CC(=O)N3CCc4ccccc4C3)CC[C@@H]21`, which outcome is on record?
A: inactive

Q: For `COCCN(C[C@@H]1[C@@H](c2ccccc2)[C@H](CO)N1C(=O)C1CCC1)C(C)=O`, which outcome is on record?
A: inactive

Q: For `CCNC(=O)C[C@H]1CC[C@@H]2[C@@H](COc3ccc(NC(=O)Nc4cccc(Cl)c4)cc3C(=O)N2C)O1`, which outcome is on record?
A: inactive

Q: For `N#Cc1cccc(NC(=O)Nc2cccs2)c1`, which outcome is on record?
A: inactive

Q: For `CCOc1ccc(CCNC(=O)C2CCN(S(=O)(=O)N3CCC(C)CC3)CC2)cc1OCC`, which outcome is on record?
A: inactive

Q: For `COCC(=O)N(C[C@H]1[C@H](c2ccccc2)[C@@H](CO)N1C(=O)NC(C)C)C(C)C`, which outcome is on record?
A: inactive

Q: Which outcome does the source give for `CCCNC(=O)C[C@@H]1CC[C@@H]2[C@@H](COc3ccc(NS(=O)(=O)c4ccccc4C)cc3C(=O)N2C)O1` here?
A: inactive

Q: For `COc1ccc2[nH]c(C(=O)O)c(NS(=O)(=O)c3ccc(Cl)s3)c2c1`, which outcome is on record?
A: inactive

Q: With `CCNC(=O)C[C@H]1CC[C@@H]2[C@H](COc3ccc(NC(=O)c4cccs4)cc3C(=O)N2C)O1` as the compound, how does the outcome read?
A: inactive

Q: With `CN(C)CCNc1ncnc2c1sc1nc(-c3ccccc3)c3c(c12)CCCC3` as the compound, how does the outcome read?
A: inactive

Q: Which activity change, negative = cytotoxicity does the source give for `CNC(=O)c1nc(C)n(-c2cc(Cl)cc(Cl)c2)n1` here?
A: 4.99% [at 6 µM] (inactive)

Source: PubChem BioAssay AID720697 (Broad Institute, 2013)
